Reference: PMC4336329 (PLoS ONE, 2015)
Screen size: about 310,000 compounds; about 14,000 (4.5%) showed an effect of 50% or more. Effects have a minus sign here. The entries come from a sample that favours strong results as a whole.

molecular target: human ether-à-go-go-related gene (hERG) potassium channel (human, UniProt Q12809); assay: primary screen, population patch clamp on CHO cells stably expressing hERG; higher = less effect of the substance
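Note: peak tail current of the secondary pulse compared with the same well before compound.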

human ether-à-go-go-related gene (hERG) potassium channel, sequence (Q12809 whole entry, looked up): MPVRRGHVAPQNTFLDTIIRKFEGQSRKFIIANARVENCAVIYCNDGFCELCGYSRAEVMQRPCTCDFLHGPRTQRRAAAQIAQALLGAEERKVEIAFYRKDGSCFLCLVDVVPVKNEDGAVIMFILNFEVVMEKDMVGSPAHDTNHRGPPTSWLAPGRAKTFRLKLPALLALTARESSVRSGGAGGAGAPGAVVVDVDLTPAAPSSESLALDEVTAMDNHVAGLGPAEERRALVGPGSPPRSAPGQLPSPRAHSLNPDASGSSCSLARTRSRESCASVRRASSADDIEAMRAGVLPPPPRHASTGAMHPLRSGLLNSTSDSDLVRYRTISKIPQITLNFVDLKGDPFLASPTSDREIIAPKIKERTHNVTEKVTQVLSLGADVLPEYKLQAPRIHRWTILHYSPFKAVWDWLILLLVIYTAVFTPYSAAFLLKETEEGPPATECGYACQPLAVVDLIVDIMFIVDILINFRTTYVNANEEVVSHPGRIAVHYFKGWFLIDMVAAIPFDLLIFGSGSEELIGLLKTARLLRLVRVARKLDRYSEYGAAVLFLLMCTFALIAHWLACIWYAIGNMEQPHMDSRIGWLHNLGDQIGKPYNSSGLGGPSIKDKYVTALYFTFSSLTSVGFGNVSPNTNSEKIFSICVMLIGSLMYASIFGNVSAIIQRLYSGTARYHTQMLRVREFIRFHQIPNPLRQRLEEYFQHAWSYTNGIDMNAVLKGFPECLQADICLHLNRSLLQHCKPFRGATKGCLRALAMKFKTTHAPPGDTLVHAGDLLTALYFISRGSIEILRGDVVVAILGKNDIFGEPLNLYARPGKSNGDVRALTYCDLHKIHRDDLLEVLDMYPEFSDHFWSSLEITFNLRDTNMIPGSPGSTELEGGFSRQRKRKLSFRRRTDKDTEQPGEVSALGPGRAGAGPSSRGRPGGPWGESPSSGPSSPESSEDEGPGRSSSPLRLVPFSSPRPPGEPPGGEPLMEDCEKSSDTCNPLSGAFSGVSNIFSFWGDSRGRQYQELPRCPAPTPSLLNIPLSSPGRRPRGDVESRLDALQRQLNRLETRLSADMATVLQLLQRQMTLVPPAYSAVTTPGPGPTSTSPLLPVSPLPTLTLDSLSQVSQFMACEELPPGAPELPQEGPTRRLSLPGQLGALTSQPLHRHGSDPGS

SMILES | hERG current change (%, negative = inhibition) at 10uM [%]
O=C(COC(=O)C1CCN(c2ccc(C(F)(F)F)cn2)CC1)c1ccc(F)cc1 | -0.831
CC(NC(=O)CN1c2cccc3cccc(c23)S1(=O)=O)c1ccc(S(N)(=O)=O)cc1 (centres unmarked) | -25.1
O=C(c1ccccc1)c1ccc(-n2ccnc2)c([N+](=O)[O-])c1 | -25.8
CCN1C(=O)/C(=C/C=C2\C=CN(CC)c3ccccc32)SC1=S | -4.57
O=C(NCC(c1cccs1)N1CCOCC1)c1ccc(Cl)c([N+](=O)[O-])c1 (centres unmarked) | -31.9
CC(C)(C)c1ccc(/C([O-])=C(/C(=S)NCc2ccco2)[n+]2ccccc2)cc1 | 6.63
Oc1ccc(C2=Nn3c(nnc3-c3ccco3)SC2)cc1O | 0.591
Nc1nc(CN2CCN(c3ccc(F)cc3)CC2)nc(N2CCCc3ccccc32)n1 | -52.9
CN(Cc1cccs1)C(=O)c1cc(S(=O)(=O)N2CCOCC2)ccc1N1CCCC1 | -27.1
CN(C)CCCN(C(=O)c1ccc(Br)s1)c1nc2cc3c(cc2s1)OCCO3.Cl | -33.9
C1=C(c2ccccc2)Nc2ncnn2C1c1ccccc1 (centres unmarked) | -5.26
c1coc(-c2nnc(SCc3cn4ccccc4n3)o2)c1 | -29.7
CCc1cc(C(=O)NNC(=O)CCN2CCN(c3ccccc3)CC2)sc1C | 11.8
Cc1ccc(-n2c(SCC(=O)Nc3ccc4c(c3)OCCO4)nnc2-c2ccco2)cc1 | -30.9
Cl.OC(CN1CCCCC1)Cn1c(C(F)(F)F)nc2ccccc21 (centres unmarked) | 4.06
CCOC(=O)N1CCC(N2Cc3cccc(C(=O)Nc4cccc(F)c4)c3C2=O)CC1 | -72.1
COc1ccc(C2c3ccc(O)cc3Oc3ncn(CCN4CCOCC4)c(=N)c32)cc1 (centres unmarked) | -28.1
CCn1cc(C(=O)N2CCOCC2)c(=O)c2cc(S(=O)(=O)N(C)C3CCCCC3)ccc21 | 0.899
CCCn1c(N)c(C(=O)CSc2nnc(Cc3ccccc3)o2)c(=O)n(C)c1=O | -0.939
Cc1ccc2c(C(=O)CN3CCN(C4CCCCC4)CC3)c(C)[nH]c2c1 | -55.1
CN(C)S(=O)(=O)N1CCN(C(=O)c2cccs2)CC1 | 7.17
O=C(c1ccco1)N1CCN(c2nc(C3CC3)nc3sc4c(c23)CCCC4)CC1 | -29.7
O=c1c2ccccc2nc2c3ccccc3c(NCc3ccco3)nn12 | -17.8

SMILES | hERG current change (%, negative = inhibition) at 10uM [%]
CCOC(=O)c1c(C)oc2ccc(OC(=O)c3cccs3)cc12 | -5.96
CCOC(=O)C1CCCN(Cc2nc(N)nc(Nc3ccccc3)n2)C1 (centres unmarked) | -71.2
CCOc1ccccc1NC(=O)C1C2CCC3C(CCC21)C3(Cl)Cl (centres unmarked) | -13.4
COc1ccc(-n2nc3c(N4CCC(C(=O)N5CCC(C)CC5)CC4)nnc(C)c3c2C)cc1 | -46.3
COc1cc([N+](=O)[O-])ccc1NC(=O)CN1CCCC1 | 3.84
CC(=O)c1ccc(NC(=O)C2CCCC2)cc1 | 10.7
CCOc1ccc(/C=N/NC(=O)C2CC2)c(OCC)c1 | 2.21
CCOc1ccccc1NC(=S)N1CCC(NC(=O)NC23CC4CC(CC(C4)C2)C3)CC1 | -13.7
CCc1ccc(CN2CCC(n3nccc3NC(=O)c3ccc4c(c3)OCO4)CC2)cc1 | -72
Cc1ccccc1NC(=O)CNC(=O)Cc1cccc2ccccc12 | 1.16
CN1CCN(c2ccc(-c3cccc(NC(=O)COc4ccc(Cl)cc4)c3)nn2)CC1 | -50.7
Fc1ccc(/C=N/NC(=S)Nc2ccc(Cl)cc2)cc1F | 9.62
CCOC(=O)CSc1nnc(CNc2ccc(Cl)cc2)n1Cc1ccccc1 | -21.8
CCOC(=O)CC(NC(=O)c1cc2cccc(OC)c2oc1=O)c1ccc(OC)cc1 (centres unmarked) | -5.76
COc1cccc(OC)c1OCCNCC1COc2ccccc2O1.Cl (centres unmarked) | -22.5
CCC(C)(C)c1ccc(O)cc1 | 6.62
Cn1c(CN2CCN(C(=O)c3ccc(F)cc3)CC2)nc2cc([N+](=O)[O-])ccc21 | -67.5
CC(C)c1ccc(N(C(=O)c2ccc3c(c2)OCO3)C2C=CS(=O)(=O)C2)cc1 (centres unmarked) | -66.2
CCOC(=O)C1CCCN(C(=S)Nc2cccc(Cl)c2)C1 (centres unmarked) | -5.74
CCOC(=O)C1CCN(S(=O)(=O)c2ccc(OC)c(C(=O)N3CCCCC3)c2)CC1 | 12.5
CC1CN(C(=O)/C=C/c2ccccc2[N+](=O)[O-])CC(C)O1 (centres unmarked) | -4.44
O=C1N=C(N2CCOCC2)S/C1=C\c1ccccc1OS(=O)(=O)c1ccccc1 | 0.61
COc1ccc(Cl)cc1S(=O)(=O)Oc1ccc(NC(C)=O)cc1 | -51.7

SMILES | hERG current change (%, negative = inhibition) at 10uM [%]
Cc1oc(-c2cccc3ccccc23)nc1CN1CCN(c2ncnc3ccccc23)CC1 | -11.9
Cc1ccc(C)c(NC(=S)NNC(=O)c2csc3c2CCC(C)C3)c1 (centres unmarked) | 3.17
Cc1nc2ccccc2n1C1CCN(CC(=O)Nc2ccccc2Br)CC1 | -25
Cc1noc(C)c1COc1ccc(CC(=O)NC2CCCCCC2)cc1 | 39.5
CCCNC(=O)CN(Cc1ccccc1F)S(=O)(=O)c1ccc(C)cc1 | -6.17
O=C(c1cccc(F)c1)N1C2C=CC(C2)C1(C(F)(F)F)C(F)(F)F (centres unmarked) | -0.667
CCc1ccc(CN2CCN(C(=O)c3ccco3)CC2)cc1.O=C(O)C(=O)O | -23.8
O=C(C1CCCC1)N1CCC(CO)(Cc2ccccc2Cl)CC1 | -44.3
CC(=O)N(Cc1ccccc1)c1ccccc1C(=O)O | 13.1
C=CCc1ccccc1OCC(O)CNC(C)C.Cl (centres unmarked) | -33.3
OC(c1ccc(F)cc1)(c1ccc(F)cc1)[C@@H]1CCCN1 | 7.57
COc1ccc(C2=NS(=O)(=O)N(C)C(C(=O)N(C)Cc3ccccc3)=C2)cc1 | -69.9
Cc1cc(Cl)c(S(=O)(=O)N/N=C/c2ccc3c(c2)OCO3)c(Cl)c1 | 2.77
Cc1cc(C)n(-c2ccc(C(=O)Nc3ccc(S(=O)(=O)N(C)C)cc3)cc2)n1 | -40.8
COCCCN(C(=S)Nc1cccc(Cl)c1)C(C)c1ccncc1 (centres unmarked) | -17.3
CCN1CCN(S(=O)(=O)c2ccc(Cl)c(C(=O)Nc3ccc(OC(F)F)cc3)c2)CC1 | -70.4
COCCNC(=O)COc1ccc(N(C)S(=O)(=O)c2ccc3ccccc3c2)cc1 | -62
Cc1cccc(N2CCN(C(=O)C3CCCCC3)CC2)c1C | -24.8
CCCCCc1ccc(OCCCC[n+]2cccc(C)c2)c(CCCCC)c1.[Cl-] | -71.1
C=CCC1(Nc2ccccc2)CC(C)N(C)CC1C.O=C(O)C(=O)O (centres unmarked) | -21.1
O=P(O)(O)O.c1ccc(CN(CC2=NCCN2)c2ccccc2)cc1 | -17.3
COc1ccccc1C(=O)NCC(=O)NC(C)c1ccc(-n2ccnc2)cc1 (centres unmarked) | -66.4
COc1ccc(CNc2cc(C)nc3ccc(OC)cc23)cc1 | -72.8

SMILES | hERG current change (%, negative = inhibition) at 10uM [%]
C#CC[N+](CC)(CC)CC#Cc1ccccc1.[Br-] | 9.22
Cc1sc2nc(CN3CCCC3)nc(Cl)c2c1C | -4.03
CC(=O)N1CCc2cc(S(=O)(=O)NCCC(=O)Nc3cccc(C)c3C)ccc21 | 0.058
CCOC(=O)/C=c1\s/c(=C\c2ccc(C(F)(F)F)cc2)c(=O)n1CC(=O)NCc1ccco1 | 5.47
Cc1ccc(NC(=O)CSc2nnc(CNC(=O)c3ccccc3F)o2)cc1 | 2.03
CC(C)CN(CC(C)C)CC(O)COc1ccc([N+](=O)[O-])cc1.Cl (centres unmarked) | -66.8
COc1ccc(C)cc1-n1nnnc1SCc1cn2ccsc2n1 | -28.7
COc1ccc(CN(C)CC(O)COc2ccc(C(=O)c3ccccc3)cc2)c(OC)c1OC (centres unmarked) | -63.7
O=C(c1ccco1)N1CCN(CCOc2ccccc2)CC1 | 0.652
CC(C(=O)Nc1cccc(S(=O)(=O)N2CCOCC2)c1)N1CCN(C)CC1 (centres unmarked) | -5.23
O=c1c2ccccc2oc2cc(C#Cc3ccccn3)ccc12 | 7.36
COc1ccc(C(=O)Nc2ccnn2C2CCN(Cc3ccncc3)CC2)cc1 | -8.86
O=C(NCc1cccnc1)NC(=O)c1ccc(Cl)cc1 | 3.09
CCCCN=Cc1c(C)[nH]n(-c2ccccc2)c1=S | -4.64
CCCCCNC(=O)c1cccc(S(=O)(=O)N2CC3(C)CC2CC(C)(C)C3)c1 (centres unmarked) | -1.24
CN1CCN(S(=O)(=O)c2cccc(C(=O)Nc3cc(C(N)=O)cc(C(N)=O)c3)c2)CC1 | 4.71
O=C(O)C(=O)O.c1ccc(COc2ccc(OCCCNC3CCCC3)cc2)cc1 | -57.1
CCCN(CCC)CCCNC(=S)Nc1ccc2nc(N3CCN(CC)CC3)cc(C)c2c1 | -3.08
CCN(CC)CCCn1c(=S)[nH]c2cc(Cl)ccc2c1=O | -68.7
CCOC(=O)CN1C(=O)C(Sc2n[nH]c(-c3cccc(C)c3)n2)CCc2ccccc21 (centres unmarked) | 6.35
CS(=O)(=O)N1CCN(c2ccc(NC(=O)CSc3ccc(Cl)cc3)cc2)CC1 | -0.247
O=C(Nc1cccc(-c2nc3ccccc3s2)c1)c1cccs1 | -53.1
CC(C)(C)N(Cc1cc2ccccc2[nH]c1=O)C(=O)C1CCCCC1 | -11.9
